PubChem BioAssay (Tox21)
Records with an inconclusive call do not appear. A number with no mark means an inactive call. Active and inactive are the calls of the source. Calls come from the whole dose curve; as a rule, active = well fitted cell-killing curve with a large enough effect in the repeat runs; inconclusive = weak or mixed curves, or effect the other way; inactive = flat fitted curve, though single readings scatter.

Test: cAMP Responsive Elements (CRE) small molecule antagonists, cell-based qHTS assay: qHTS cell viability counter screen (AID 2060913); note: nearly all actives have a fitted effect of over 40% in size
Details: CRE-bla HEK293T viability, CellTiter-Glo luminescence, 5 h; series mostly up to 92.4 µM; viability change, negative = cytotoxic: at the top concentration
Method in brief: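 CRE-bla HEK293T cells (2,000/well, 18 h) given compound plus NKH477 0.25 uM final for 3 h at 37C; viability counter-screen by CellTiter-Glo luminescence in same wells after 30 min.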
% is set by controls: 0 for no effect and ±100 for the full control effect; potency is the fitted concentration of half-maximal effect.

For `O=C(O)Cn1cnnn1`, which “viability change, negative = cytotoxic” value is on record?
The value was -0.795% [at 42.5 µM].

With `C=CC(=O)O[C@H]1C[C@@H]2CC[C@@]1(C)C2(C)C` as the compound, how does the “viability change, negative = cytotoxic” value read?
The value was 25.2%.

For `O=C(NO)c1ccccc1`, which “viability change, negative = cytotoxic” value is on record?
The value was -2.16%.

Which “viability change, negative = cytotoxic” value does the source give for `CC1(C)CC(O)CC(C)(C)N1[O]` here?
The value was -1.94%.

With `COc1cc([C@@H]2c3cc4c(cc3[C@H](O)[C@H]3COC(=O)[C@H]23)OCO4)cc(OC)c1OC` as the compound, how does the Potency read?
The Potency was “inactive”.

Which “viability change, negative = cytotoxic” value does the source give for `Cc1nc2ccccc2c(=O)o1` here?
The value was -0.952%.

Which “viability change, negative = cytotoxic” value does the source give for `CCC(=O)OCCc1ccccc1` here?
The value was -6.32%.

For `C[Si](C)O[Si](C)C`, which “viability change, negative = cytotoxic” value is on record?
The value was 0.249%.

With `COS(C)(=O)=O` as the compound, how does the Potency read?
The Potency was “inactive”.

For `COc1ccc(Nc2ccc(OC)cc2)cc1`, which “viability change, negative = cytotoxic” value is on record?
Its value is -13%.

For `CC(=O)Nc1ccn(C2COC(COC(=O)c3ccccc3)O2)c(=O)n1` (configuration not stated), which “viability change, negative = cytotoxic” value is on record?
Its value is 0.85% [at 42.5 µM].

With `CCCCC1C(=O)N(c2ccccc2)N(c2ccc(O)cc2)C1=O` (configuration not stated) as the compound, how does the “viability change, negative = cytotoxic” value read?
Its value is 19.1% [at 42.5 µM].

For `O=Cc1ccc(O)c(O)c1O`, which “viability change, negative = cytotoxic” value is on record?
The value was 18.4% [at 42.5 µM].

With `CC(C)(C)c1ccc(O)c(C(C)(C)C)c1` as the compound, how does the Potency read?
The Potency was 48.6 µM (active).

For `Cc1ccco1`, which “viability change, negative = cytotoxic” value is on record?
The value was 1.1%.

Which “viability change, negative = cytotoxic” value does the source give for `CCCCc1ccc(Cl)cc1` here?
The value was 2.12%.

For `Clc1ccc2c(c1)CCc1cccnc1C2=C1CCNCC1`, which “viability change, negative = cytotoxic” value is on record?
The value was -2.83% [at 42.5 µM].
